The values that follow come from PubChem BioAssay.

Results filed as inconclusive are left out. Active and inactive are the calls of the source. Cut-off read from the data, not from the text of the source, unless noted: active = response above about 15%; inactive = the rest.

Assay [1] in a line: yeast TOR pathway RPL19A-GFP modulators, primary screen, cell-based, S. cerevisiae, multiplex flow cytometry (AID 1862; in the data active = percent of DMSO control GFP below about 86%;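 note: lower values mimic rapamycin by blocking the RPL19A rise seen in DMSO cells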). The settings on record: S. cerevisiae RPL19A-GFP strain, flow cytometry fluorescence, 3 h; at 10 µM; stronger effect = lower value. For orientation: A flow cytometer gives signals particle by particle.
The nature of assay [2]: modulators of MEP2-GFP levels in yeast, primary screen, S. cerevisiae, multiplex flow cytometry (AID 1867;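 active = GFP response, as percent of the DMSO control, above the screen-wide mean plus 3 SD, about 139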;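 note: median GFP channel fluorescence of barcode-gated MEP2-GFP cells measured by flow cytometry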). As to conditions: S. cerevisiae MEP2-GFP strain, 3 h, at 10 µM, stronger effect = higher value, 100% means same as DMSO wells.
Assay [3] is described as follows: modulators of CIT2-GFP expression in yeast, primary screen, S. cerevisiae, GFP fusion, multiplex flow cytometry (AID 1870;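 active = percent response above a set limit, the screen-wide mean plus 3 SD, cut at about 130% in these data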;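 note: barcoded CIT2-GFP strain pooled with four other GFP strains with rapamycin as positive control; median GFP fluorescence per well over plate mean of DMSO wells so 100% = DMSO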). The settings on record: 3 h, at 10 µM, stronger effect = higher value.
Assay [4] in a line: modulators of LAP4-GFP expression in yeast, primary screen, S. cerevisiae, multiplex flow cytometry (AID 1873;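 active = GFP signal, as percent of the solvent control, above the screen mean plus 3 SD, about 149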). As to conditions: 3 h, at 10 µM, stronger effect = higher value.
A short description of assay [5]: modulators of AGP1-GFP expression in yeast TOR pathway, primary screen, cell-based, multiplex flow cytometry, S. cerevisiae (AID 1887;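 active = GFP signal above the screen-wide mean plus 3 SD, that is over about 124.5% of the solvent control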;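 note: AGP1-GFP fusion strain of S. cerevisiae within a five-strain barcoded multiplex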). As to conditions: 3 h, at 10 µM, stronger effect = higher value.
The nature of assay [6]: inhibitors of CD8+ T cell-vesicle binding, pilot screen, LFA-1/ICAM-1 modulator project, MLPCN validation set, flow cytometry (AID 2523;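 active = response below a set limit, under 55% cells CD8-positive and vesicle-bound, and CD8 cells' 90th-percentile brightness under 279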;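 for vesicle binding response: mean PE anti-B7-1 fluorescence of CD8+ cells relative to row control; 100% = QL9-loaded vesicles with DMSO vehicle in the same plate row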). The settings on record: 2C mouse CD8+ T cells, at 7 µM, stronger effect = lower value; double positive events: measured here: CD8+/vesicle+ event percentage.
Assay [7] addresses Integrin beta-1 (Homo sapiens) + Integrin alpha-4 (Homo sapiens) (UniProt P13612+P05556). The assay is described as follows: inhibition of HUTS-21 binding to VLA-4, pilot screen, VLA-4 allosteric modulator project, U937 cells, HUTS-21 mAb, flow cytometry, validation set (AID 2674;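 active = inhibition above 50%, about 3 SD of the validation set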;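 note: antibody binding induced by the VLA-4 ligand LDV present at three times its Kd; 0% = LDV ligand with antibody and no compound and 100% = antibody without LDV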). The settings on record: HUTS-21 LIBS mAb binding, at 6.7 µM, stronger effect = higher value, binding induced by LDV ligand.

The nature of assay [8]: superoxide lowering in aged yeast cells, pilot screen, validation compound set (AID 2706;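 active = superoxide response below 65% of plate, a cut near 3 SD across the whole screen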;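 note: yeast exposed to compound for one week at 30 degrees C before staining; 100% = mean of all compound wells on the same plate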). The settings on record: S. cerevisiae aging, superoxide DHE fluorescence; at 10 µM; stronger effect = lower value.
For assay [9], the target named is Beta-adrenergic receptor kinase 1 (Homo sapiens) (UniProt P25098). The assay is described as follows: GRK2 binders displacing RNA aptamer, biochemical, validation, human GRK2, bead flow cytometry (AID 488806;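 active = aptamer binding inhibition above 30%, about 3 SD of noise from non-fluorescent compounds; inactive = inhibition at or below 30%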). As to conditions: bead-bound GRK2, FAM-aptamer displacement, at 10 µM, stronger effect = higher value.
Sequence of Beta-adrenergic receptor kinase 1 (Homo sapiens) (P25098 whole entry, looked up): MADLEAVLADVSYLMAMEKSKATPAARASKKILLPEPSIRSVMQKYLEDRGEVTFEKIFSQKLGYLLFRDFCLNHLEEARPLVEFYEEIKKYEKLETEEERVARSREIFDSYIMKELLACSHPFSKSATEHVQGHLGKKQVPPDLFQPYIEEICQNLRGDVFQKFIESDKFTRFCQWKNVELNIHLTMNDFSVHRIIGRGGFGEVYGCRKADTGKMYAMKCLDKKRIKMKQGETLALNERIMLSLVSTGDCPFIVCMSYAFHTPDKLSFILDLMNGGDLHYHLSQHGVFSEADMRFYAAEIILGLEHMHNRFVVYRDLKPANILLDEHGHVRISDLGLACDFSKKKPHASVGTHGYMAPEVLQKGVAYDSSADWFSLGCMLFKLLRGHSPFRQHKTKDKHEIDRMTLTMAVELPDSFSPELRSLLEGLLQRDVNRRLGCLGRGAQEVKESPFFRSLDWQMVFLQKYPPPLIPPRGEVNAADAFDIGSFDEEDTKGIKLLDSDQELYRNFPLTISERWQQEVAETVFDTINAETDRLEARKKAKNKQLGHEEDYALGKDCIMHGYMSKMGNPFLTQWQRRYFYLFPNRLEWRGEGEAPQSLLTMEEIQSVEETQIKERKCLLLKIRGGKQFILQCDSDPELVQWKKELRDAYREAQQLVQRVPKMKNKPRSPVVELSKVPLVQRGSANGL
In assay [10] the target is Beta-2 adrenergic receptor (Homo sapiens) (UniProt P07550). The assay is described as follows: beta2AR agonists driving receptor internalization, pilot screen, cell-based, FAP fluorogen, flow cytometry, validation set (AID 504459;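 active = percent response above 42, roughly 3 SD of non-fluorescent test compounds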;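 note: agonist-driven loss of surface beta2AR via internalization measured by FAP dye flow cytometry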). As to conditions: Am2.2-beta2AR cells, FAP surface receptor flow cytometry; at 10 µM; stronger effect = higher value.
Sequence of Beta-2 adrenergic receptor (Homo sapiens) (P07550 whole entry, looked up): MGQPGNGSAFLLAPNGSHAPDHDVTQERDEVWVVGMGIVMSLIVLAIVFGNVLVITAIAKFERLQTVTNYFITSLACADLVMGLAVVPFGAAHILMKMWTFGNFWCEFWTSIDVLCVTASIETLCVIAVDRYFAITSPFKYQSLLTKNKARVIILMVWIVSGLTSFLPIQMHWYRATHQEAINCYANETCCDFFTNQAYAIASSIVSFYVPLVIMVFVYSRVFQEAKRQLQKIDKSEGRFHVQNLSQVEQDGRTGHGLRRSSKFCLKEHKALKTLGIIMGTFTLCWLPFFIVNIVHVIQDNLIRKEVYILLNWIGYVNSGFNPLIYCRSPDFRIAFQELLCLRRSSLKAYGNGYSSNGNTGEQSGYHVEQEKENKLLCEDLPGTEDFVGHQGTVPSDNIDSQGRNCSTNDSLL
In assay [11] the target is AP-2 complex subunit beta (Homo sapiens) (UniProt P63010). Description: inhibitors of arrestin peptide binding to AP2, pilot screen, biochemical, validation set, GST-AP2 beads, flow cytometry (AID 504541;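 active = inhibition above 54%, about 3 SD of non-fluorescent compounds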;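 note: AP2 carries R879A mutation and is captured from E. coli lysate; bead-bound FITC arrestin peptide fluorescence measuring arrestin peptide binding to AP2; 0% = DMSO wells and 100% = excess unlabeled arrestin peptide control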). As to conditions: FITC arrestin peptide, at 10 µM, stronger effect = higher value, AP2 beta2 appendage fragment, R879A mutant.
Sequence of AP-2 complex subunit beta (Homo sapiens) (P63010 whole entry, looked up, the tested form may be a part, one chain of several): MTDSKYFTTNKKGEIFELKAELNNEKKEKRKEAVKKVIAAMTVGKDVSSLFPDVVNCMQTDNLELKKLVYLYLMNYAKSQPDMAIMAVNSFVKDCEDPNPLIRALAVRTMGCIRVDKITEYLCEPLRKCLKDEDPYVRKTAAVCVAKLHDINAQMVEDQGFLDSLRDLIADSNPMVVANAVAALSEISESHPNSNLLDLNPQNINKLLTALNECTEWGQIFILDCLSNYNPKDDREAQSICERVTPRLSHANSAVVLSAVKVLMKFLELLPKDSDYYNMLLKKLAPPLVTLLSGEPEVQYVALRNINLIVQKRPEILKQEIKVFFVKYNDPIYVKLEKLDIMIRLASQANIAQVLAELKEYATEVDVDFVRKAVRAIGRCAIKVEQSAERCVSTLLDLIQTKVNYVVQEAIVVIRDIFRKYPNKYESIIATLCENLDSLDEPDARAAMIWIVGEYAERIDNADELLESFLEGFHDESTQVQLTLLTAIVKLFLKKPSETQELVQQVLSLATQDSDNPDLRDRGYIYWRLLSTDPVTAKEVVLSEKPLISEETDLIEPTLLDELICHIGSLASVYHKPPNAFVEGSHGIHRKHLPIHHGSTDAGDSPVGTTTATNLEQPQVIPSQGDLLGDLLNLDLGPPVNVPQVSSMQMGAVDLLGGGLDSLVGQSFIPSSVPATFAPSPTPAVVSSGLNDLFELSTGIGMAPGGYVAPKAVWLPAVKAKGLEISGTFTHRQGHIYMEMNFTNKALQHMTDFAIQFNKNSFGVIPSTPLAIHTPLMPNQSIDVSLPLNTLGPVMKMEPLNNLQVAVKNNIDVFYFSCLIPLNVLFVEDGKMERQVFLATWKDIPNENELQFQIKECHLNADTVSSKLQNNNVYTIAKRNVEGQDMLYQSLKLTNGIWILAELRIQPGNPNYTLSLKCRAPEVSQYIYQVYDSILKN
Assay [12] is described as follows: yeast V-ATPase proton transport modulators, S. cerevisiae, pHLuorin, HTS validation (AID 504600).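 Note: plate controls were DMSO for no effect and reference compound for full effect.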 As to conditions: S. cerevisiae pHLuorin cytosolic pH, at 10 µM, stronger effect = higher value.
Assay [13] has as its system anti-desmoglein-3 scFv antibody binding to human DSG3. The assay is described as follows: inhibitors of anti-DSG3 scFv binding to DSG3, pilot screen, biochemical, validation compound set, bead-based, flow cytometry (AID 588368;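 active = binding below the plate cutoff, the plate median minus 3 SD, with a reading above zero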;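 note: signal is the median channel fluorescence of bead-bound GFP antibody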). The settings on record: Protein G beads, DSG3-Fc, scFv-GFP binding, at 10 µM, stronger effect = lower value.
Assay [14] in a line: inhibitors of fungal efflux pumps CDR1, CDR2, MDR1, pilot screen, validation compound set, multiplex, phenotypic (AID 588506;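 active = efflux inhibition above 0.42, the validation set average plus 4 SD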;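 note: Nile Red retained in cells so higher fluorescence means more efflux inhibition; 0 = negative control wells and 1 = enniatin B 25 µM full block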). The settings on record: S. cerevisiae pump-expressing triplex, Nile Red efflux flow cytometry; at 10 µM; stronger effect = higher value; the pumps come from Candida albicans.
Assay [15] deals with ATP-binding cassette sub-family B member 6 (Homo sapiens) (UniProt Q9NP58). The assay is described as follows: ABCB6 transporter inhibitors, pilot screen, K562-ABCB6 cells, flow cytometry, validation set (AID 588550;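 active = inhibition above the screen-wide mean plus 3 SD, about 51%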;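 note: 0% = DMSO wells and 100% = benzethonium chloride 70 µM positive control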). As to conditions: K562-ABCB6 porphyrin accumulation, 1 h, at 10 µM, stronger effect = higher value.
Sequence of ATP-binding cassette sub-family B member 6 (Homo sapiens) (Q9NP58 whole entry, looked up): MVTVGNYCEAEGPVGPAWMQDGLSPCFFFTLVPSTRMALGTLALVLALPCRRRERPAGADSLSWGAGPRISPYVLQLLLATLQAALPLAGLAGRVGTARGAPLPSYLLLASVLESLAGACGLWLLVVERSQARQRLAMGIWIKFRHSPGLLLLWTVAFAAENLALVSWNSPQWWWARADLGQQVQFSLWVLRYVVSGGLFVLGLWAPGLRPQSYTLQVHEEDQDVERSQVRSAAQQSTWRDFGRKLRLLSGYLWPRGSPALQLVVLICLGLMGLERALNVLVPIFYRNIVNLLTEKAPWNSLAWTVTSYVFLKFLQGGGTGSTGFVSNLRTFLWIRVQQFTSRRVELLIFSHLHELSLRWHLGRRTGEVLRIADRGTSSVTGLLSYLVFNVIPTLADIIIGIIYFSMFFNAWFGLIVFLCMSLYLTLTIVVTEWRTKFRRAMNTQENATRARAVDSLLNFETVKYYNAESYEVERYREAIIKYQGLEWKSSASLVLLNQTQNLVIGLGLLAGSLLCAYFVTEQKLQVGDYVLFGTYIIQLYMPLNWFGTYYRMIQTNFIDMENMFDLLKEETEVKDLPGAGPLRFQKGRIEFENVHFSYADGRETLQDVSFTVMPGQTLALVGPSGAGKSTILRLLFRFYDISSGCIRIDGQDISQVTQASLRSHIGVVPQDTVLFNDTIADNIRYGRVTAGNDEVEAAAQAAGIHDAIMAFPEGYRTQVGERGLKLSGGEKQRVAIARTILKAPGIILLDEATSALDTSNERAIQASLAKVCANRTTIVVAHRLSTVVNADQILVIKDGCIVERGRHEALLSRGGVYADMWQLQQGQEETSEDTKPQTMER
The nature of assay [16]: promoters of myeloid differentiation in arrested cells, primary screen, cell-based, GFP/MAC1 double positive, flow cytometry, validation set (AID 588685;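 active = differentiation response of at least 50%, scaled between solvent and reference control, from cells with both markers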;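 note: compound exposure lasts four days before antibody staining and flow analysis; 0% = DMSO wells and 100% = 5 µM fulvestrant positive control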). The settings on record: ER-HoxA9 marrow cells, stronger effect = higher value, normalized: vehicle 0, fulvestrant 100.

Sequence of Integrin beta-1 (Homo sapiens) + Integrin alpha-4 (Homo sapiens) (P05556 whole entry, looked up): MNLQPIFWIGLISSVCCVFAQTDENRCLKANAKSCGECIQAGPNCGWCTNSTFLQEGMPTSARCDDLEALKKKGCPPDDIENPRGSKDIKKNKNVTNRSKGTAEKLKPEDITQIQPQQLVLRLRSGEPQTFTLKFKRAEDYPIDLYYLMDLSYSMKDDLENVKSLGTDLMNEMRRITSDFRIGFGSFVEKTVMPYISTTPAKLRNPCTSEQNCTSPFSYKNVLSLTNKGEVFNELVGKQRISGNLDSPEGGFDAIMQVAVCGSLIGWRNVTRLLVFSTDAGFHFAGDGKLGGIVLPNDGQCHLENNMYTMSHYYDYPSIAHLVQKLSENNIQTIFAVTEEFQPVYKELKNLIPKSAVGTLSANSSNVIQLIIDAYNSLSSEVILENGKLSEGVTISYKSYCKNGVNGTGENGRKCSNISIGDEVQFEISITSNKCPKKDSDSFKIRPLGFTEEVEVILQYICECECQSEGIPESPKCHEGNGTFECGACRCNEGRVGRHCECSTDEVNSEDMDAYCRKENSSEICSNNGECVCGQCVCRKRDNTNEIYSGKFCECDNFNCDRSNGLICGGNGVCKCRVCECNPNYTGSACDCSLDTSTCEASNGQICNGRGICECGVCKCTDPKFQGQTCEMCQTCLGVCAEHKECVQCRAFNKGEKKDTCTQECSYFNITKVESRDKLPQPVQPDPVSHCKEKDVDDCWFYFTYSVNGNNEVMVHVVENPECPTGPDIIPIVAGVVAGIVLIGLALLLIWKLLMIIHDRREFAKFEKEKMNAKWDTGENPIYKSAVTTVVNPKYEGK
Sequence of Integrin beta-1 (Homo sapiens) + Integrin alpha-4 (Homo sapiens) (P13612 whole entry, looked up): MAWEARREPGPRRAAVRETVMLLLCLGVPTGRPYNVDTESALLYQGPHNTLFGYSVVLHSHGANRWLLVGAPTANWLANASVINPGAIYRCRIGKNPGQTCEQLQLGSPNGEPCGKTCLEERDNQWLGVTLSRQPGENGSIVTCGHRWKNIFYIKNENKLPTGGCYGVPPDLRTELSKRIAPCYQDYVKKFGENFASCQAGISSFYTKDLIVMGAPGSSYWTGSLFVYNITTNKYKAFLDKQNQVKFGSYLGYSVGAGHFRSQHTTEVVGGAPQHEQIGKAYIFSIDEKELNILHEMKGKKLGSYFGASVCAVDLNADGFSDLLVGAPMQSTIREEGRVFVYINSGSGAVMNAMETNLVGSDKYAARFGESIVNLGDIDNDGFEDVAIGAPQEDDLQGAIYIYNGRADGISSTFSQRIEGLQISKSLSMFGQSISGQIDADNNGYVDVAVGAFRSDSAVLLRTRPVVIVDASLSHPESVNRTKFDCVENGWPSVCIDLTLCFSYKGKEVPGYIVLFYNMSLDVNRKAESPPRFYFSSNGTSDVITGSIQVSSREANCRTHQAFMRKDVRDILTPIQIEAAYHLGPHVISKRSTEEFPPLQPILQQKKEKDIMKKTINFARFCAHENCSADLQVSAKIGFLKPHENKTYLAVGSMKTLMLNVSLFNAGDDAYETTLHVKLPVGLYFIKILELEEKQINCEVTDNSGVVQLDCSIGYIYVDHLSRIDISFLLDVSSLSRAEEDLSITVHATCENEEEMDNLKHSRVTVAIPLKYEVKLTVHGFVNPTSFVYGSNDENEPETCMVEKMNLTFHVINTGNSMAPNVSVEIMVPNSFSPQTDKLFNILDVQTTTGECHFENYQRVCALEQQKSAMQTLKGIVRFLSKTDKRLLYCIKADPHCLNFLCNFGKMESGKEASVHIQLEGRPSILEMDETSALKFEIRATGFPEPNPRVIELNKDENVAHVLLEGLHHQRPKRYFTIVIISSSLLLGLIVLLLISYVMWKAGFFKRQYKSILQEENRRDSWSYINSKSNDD

What is called inhibition is the relative decrease from the control value, in per cent. Turning to `Fc1ccc(NC(=S)Nc2ccccc2Cl)cc1`, the percent of DMSO control GFP in [1] was 91.1% (inactive). Besides, the results for the GFP response vs DMSO in assay [2] and in [4] were 133% (inactive) and 78.7% (inactive), respectively. Besides, the percent response of DMSO control in [3] was 106% (inactive). For the same compound, in assay [5], the GFP response, % of DMSO was 93.1% (inactive). Besides, the double positive events in [6] amounted to 63.7%. Besides, the vesicle binding response in assay [6] was 235% (inactive). Further, the figures for the inhibition in assay [7], in [11] and in assay [15] were 20% (inactive), 10.1% (inactive) and 12% (inactive), respectively. Further, in assay [8], the superoxide response (% of plate) was 91.9% (inactive). Also, the aptamer binding inhibition in [9] is 3% (inactive). The response is -6.11% (inactive) in [10] and 0.15% (inactive) in assay [12]. In addition, in assay [13], the binding (% of control) is 102% (inactive). Moreover, the efflux inhibition (fraction of control) in [14] is 0.37 (inactive). Moreover, in assay [16], the differentiation response is -1.64% (inactive).

For `CN(C)CCOC(=O)C(c1ccccc1)C1(O)CCCC1` (stereo not given), in [1], the percent of DMSO control GFP was 92% (inactive). In addition, the GFP response vs DMSO was 137% (inactive) in assay [2] and 75.9% (inactive) in assay [4]. Also, the percent response of DMSO control in [3] was 97.9% (inactive). Moreover, in assay [5], the GFP response, % of DMSO is 84.3% (inactive). This compound also yielded a double positive events in assay [6] of 65.7%. Moreover, the vesicle binding response in [6] is 249% (inactive). The inhibition in assay [7] was 13.2% (inactive); in assay [11], 1.31% (inactive); in assay [15], 14% (inactive). Moreover, the superoxide response (% of plate) in [8] is 96.1% (inactive). In assay [9], the aptamer binding inhibition is 3% (inactive). In addition, the response is 2.3% (inactive) in [10] and 0.51% (inactive) in assay [12]. Moreover, the binding (% of control) in assay [13] is 103% (inactive). The efflux inhibition (fraction of control) in [14] was 0.05 (inactive). For the same compound, in assay [16], the differentiation response was -6.55% (inactive).

In the case of `Cc1cccc2c(C(=O)O)cc(-c3cccnc3)nc12`, the percent of DMSO control GFP in [1] is 104% (inactive). Further, the GFP response vs DMSO in [2] was 105% (inactive); in [4], 98% (inactive). For the same compound, in assay [3], the percent response of DMSO control was 95.4% (inactive). In addition, in assay [5], the GFP response, % of DMSO was 101% (inactive). The compound also had a double positive events in [6] of 63.5%. For the same compound, the vesicle binding response in assay [6] was 140% (inactive). Moreover, the inhibition in assay [7] is 3.7% (inactive); in assay [11], -0.94% (inactive); in [15], -3% (inactive). Moreover, the superoxide response (% of plate) in [8] is 102% (inactive). In addition, the aptamer binding inhibition in assay [9] was 0% (inactive). Moreover, the response in assay [10] was -8.08% (inactive); in [12], 2.28% (inactive). Besides, the binding (% of control) in [13] is 95% (inactive). In assay [14], the efflux inhibition (fraction of control) is -0.01 (inactive). Also, in assay [16], the differentiation response was 7.09% (inactive).

Consider `COC(=O)c1[nH]c2ccc(C)cc2c1NC(=O)CN1CCc2cc(OC)c(OC)cc2C1`, for which the percent of DMSO control GFP in assay [1] is 106% (inactive). Also, the GFP response vs DMSO in assay [2] was 111% (inactive); in assay [4], 103% (inactive). For the same compound, the percent response of DMSO control in [3] is 117% (inactive). Moreover, the GFP response, % of DMSO in assay [5] is 105% (inactive). This compound registered a double positive events in [6] of 63.8%. In addition, the vesicle binding response in assay [6] is 296% (inactive). The inhibition in assay [7] was -11.8% (inactive); in [11], -5.24% (inactive); in assay [15], 24% (inactive). Further, the superoxide response (% of plate) in [8] is 130% (inactive). In assay [9], the aptamer binding inhibition is 4% (inactive). Further, the results for the response in [10] and in [12] were 10.4% (inactive) and -3.57% (inactive), respectively. Further, in assay [13], the binding (% of control) is 101% (inactive). The efflux inhibition (fraction of control) in [14] is 0.5 (active). The differentiation response in [16] was -10.4% (inactive).

For `COc1cccc(-n2c(C)c3c(OC)cccc(=O)c3c2C)c1`, the percent of DMSO control GFP in [1] is 89.8% (inactive). Also, the GFP response vs DMSO in [2] was 140% (active); in [4] it was 85.8% (inactive). Also, the percent response of DMSO control in [3] is 106% (inactive). Besides, the GFP response, % of DMSO in assay [5] is 92.4% (inactive). This compound also had a double positive events in assay [6] of 49.9%. In addition, in assay [6], the vesicle binding response was 53.8% (active). Further, the figures for the inhibition in assay [7], in [11] and in assay [15] were -33.3% (inactive), 41% (inactive) and 0% (inactive), respectively. In addition, the superoxide response (% of plate) in assay [8] is 109% (inactive). The aptamer binding inhibition in assay [9] is 5% (inactive). In addition, the response in assay [10] was -3.28% (inactive); in [12] it was -5.84% (inactive). In addition, in assay [13], the binding (% of control) was 103% (inactive). Moreover, the efflux inhibition (fraction of control) in assay [14] is 0.12 (inactive). Further, the differentiation response in [16] was -4.91% (inactive).
